The source of these data is PubChem BioAssay (NCATS).

SMILES strings stand for the structures. Records with an inconclusive call do not appear. Values without a mark were called inactive. The source made the active and inactive calls. Calls come from the whole dose curve; as a rule, active = well fitted curve in either direction with a large enough effect (not every such curve was filed as active); inconclusive = small, poorly fitted or top-dose-only effect, or another doubt; inactive = flat fitted curve, though single readings scatter.
% is set by controls: 0 for no effect and ±100 for the full control effect.

This experiment concerns the target Mitogen-activated protein kinase 10 (Mus musculus) (UniProt Q61831). Kind of experiment: JNK3 AlphaScreen Assay (AID 530).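 Note: kinase came from lysate of stimulated human HepG2 cells.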 The settings on record: JNK3 lysate, c-Jun phosphorylation; series mostly up to 57.1 µM; activity change, negative = inhibition: at the top concentration. An excerpt: NIH Chemical Genomics Center [NCGC]
NIH Molecular Libraries Screening Centers Network [MLSCN]
The c-jun N-terminal kinase (JNK) family are serine/threonine protein kinases that phosphorylate c-jun, a component of the transcription factor […] (AP-1). JNK kinases are members of the mitogen-activated protein kinase family including the extracellular regulated kinases and p38 kinases. Three JNK genes (JNK 1, 2, and 3) have been identified in humans so far. JNK1 and JNK2 have a broad distribution and JNK3 is primarily found in neuronal tissues and cardiac myocytes.
JNK3 has been under consideration as a target for the treatment of neurodegenerative disorders. […] JNK pathway is also involved in pathological process in a mouse model of Parkinson's disease (Xia et al., 2001).
Given these potential tissue distributions and links to neuroprotection, JNK3 inhibitors should provide useful investigational tools to study the role of this kinase in several diseases including, arthritis, stroke, myocardial infarction, ischemic injury and Parkinson's disease.
A homogeneous AlphaScreen is developed to measure the activity of JNK3. AlphaScreen is a two bead-based proximity-dependent chemical energy transfer luminescent assay platform. The phosphorylation of a biotinylated c-jun substrate by JNK3 can be detected with an antibody raised against phosphorylated c-jun. This process brings streptavidin donor beads and Protein-A acceptor beads to within a proximity range of <200 nm, and subsequently lead a chemical luminescent reaction upon exciting donor beads with 680 nm laser excitation light. Inhibition of JNK3 activity by small molecules and subsequent decrease in the antibody binding to biotinylated c-jun could attenuate or abolish this chemical luminescent reaction.
Yang DD, Kuan CY, Whitmarsh AJ, Rincon M, Zheng TS, Davis RJ, Rakic P and Flavell RA (1997) Absence of excitotoxicity-induced apoptosis in the hippocampus of mice lacking the Jnk3 gene. Nature 389:865-870. [PMID: 9349820]
Herdegen T, Claret FX, Kallunki T, Martin-Villalba A, Winter C, Hunter T, and Karin M (1998) Lasting N-terminal phosphorylation of c-Jun and activation of c-Jun N-terminal kinases after neuronal injury. J.Neurosci. 18:5124-5135. [PMID: 9651196]
Xia XG, Harding T, Weller M, Bieneman A, Uney JB and Schulz JB (2001) Gene transfer of the JNK interacting protein-1 protects dopaminergic neurons in the MPTP model of Parkinson's disease. Proc.Natl.Acad.Sci.U.S.A. 98:10433-10438.
NCGC Assay Protocol Summary:
GST-cJun (1-79) (Stratagene, La Jolla CA, #205145) was biotnylated by PerkinElmer (PerkinElmer-BioSignalInc. Montreal, Canada) and was detectable by the streptavidin Donor beads. Anti-(phospho)cJun (Ser73) antibody was from UpState (Charlottesvilles, VA, #06-659). JNK3-containing lysates were generated from HepG2 cells and pre-activated by interleukin1-beta and tumor necrosis factor alpha. All reagents were stored at -20 C before using. Phosphorylated biotinylated-GST-cJun was recognized by Anti-(phospho)cJun (Ser73) antibody and this process brings acceptor and donor beads together. Therefore JNK3 phosphorylation of cJun can be measured by Alpha reading by EnVision (PerkinElmer, Boston, MA).
The composition of kinase buffer was (in mM) 20 tris- HCl (pH 7.6) 10 MgCl2, 1 DTT, and 0.1 Na3VO4 and 0.01% Tween-20. Beads were diluted in detection buffer containing (in mM) 20 tris-HCl (pH 7.7), 20 NaCl and 80 EDTA and 0.3% BSA. The assay was performed at room temperature. All compounds were screened as titrations from 0.6 nM to 46 uM final concentration. The assay was performed in 1536-well format (white solid bottom and untreated) as follows:
Sequence,Parameter,Value,Description
1,Reagent,3 uL,Biotin-GST-cJun, Anti-(phospho)cJun and pre-activated JNK3-containing lysates
2,Compound,23 nL,Final concentration was 0.6nM to 46uM
3,Time,15 minutes,Room Temperature
4,Reagent,1 uL,ATP final concentration 10uM
6,Reagent,0.5 uL,2ng/well bead mixture
[…]
A general note: Bead proximity is the source of the signal in Alpha formats.
As for `CC(C)(c1ccc(O)cc1)c1ccc(O)cc1`, the outcome was inactive.

With `CC(C)N(CCC(=O)c1ccc2ccccc2c1)Cc1ccccc1`, the “activity change, negative = inhibition” value is -11.5%.

`NCC(=O)O`: the “activity change, negative = inhibition” value was -7.52%.

`CN(C)c1cc2c(Nc3ccc4c(cnn4Cc4ccccc4)c3)ncnc2cn1`: the “activity change, negative = inhibition” value was 6.25%.

As for `CCCC(=O)c1cc(O)c(O)cc1O`, the “activity change, negative = inhibition” value is -21.7%.

In the case of `Nc1cccc2c(N)cccc12`, the “activity change, negative = inhibition” value was 16.7%.

As for `Oc1ccccc1`, the “activity change, negative = inhibition” value was 6.84%.

`CCCCC(CC)COC(=O)c1ccccc1C(=O)O` (configuration not stated): the “activity change, negative = inhibition” value was 2.88%.

In the case of `CC(C)C(C)(C)C(C)(C)C(C)(C)S`, the “activity change, negative = inhibition” value is 5.66%.

Turning to `O=C1NC(c2cccc([N+](=O)[O-])c2)=CCN1c1ccccc1O`, the “activity change, negative = inhibition” value was -3.29%.

For the compound `Cc1ncc(CO)c(CO)c1O`, the “activity change, negative = inhibition” value is -2.57% [at 25.6 µM].

On to `CCN(CC)CCOc1ccc(/C(=C(\Cl)c2ccccc2)c2ccccc2)cc1`, for which the “activity change, negative = inhibition” value is -11.4% [at 25.6 µM].

In the case of `CCCCCCCCCCCCCCCC[n+]1ccccc1`, the “activity change, negative = inhibition” value was 11.5%.

In the case of `O=C(O)/C=C(\CC(=O)O)C(=O)O`, the activity change, negative = inhibition is 4.55% [at 11.4 µM].

Regarding `OC(CCCN1CCCCC1)(c1ccccc1)c1ccccc1`, the “activity change, negative = inhibition” value is -15.7% [at 25.6 µM].

On to `Nc1c2ccccc2nc2ccccc12`, for which the “activity change, negative = inhibition” value is 12.9%.

Turning to `Nc1ccc(O)cc1`, the “activity change, negative = inhibition” value was -12.7%.

As to `O=C(Oc1ccccc1)c1ccccc1O`, the “activity change, negative = inhibition” value is -0.798%.

Consider `NC(N)=NCCCCN=C(N)N`, for which the result was inactive.

In the case of `Brc1ccc([C@H]2CN3CCSC3=N2)cc1`, the “activity change, negative = inhibition” value is 18.4%.

For the compound `C1=CC2C3C=CC(C3)C2C1` (configuration not stated), the “activity change, negative = inhibition” value is -6.21%.

Consider `COc1ccccc1N1CCN(CCN2C(=O)CC3(CCCC3)CC2=O)CC1`, for which the “activity change, negative = inhibition” value was -5.06%.

`O=C(c1ccccc1)c1ccccc1`: the “activity change, negative = inhibition” value is -3.19%.

For the compound `C[N+](C)(C)CCO`, the “activity change, negative = inhibition” value was 24.3%.

For `CC(C)(C)c1ccc(O)c(O)c1`, the “activity change, negative = inhibition” value was 13.6%.

As to `OCc1c[nH]c2ccccc12`, the “activity change, negative = inhibition” value was 6.58%.

`c1ccc2occc2c1`: the “activity change, negative = inhibition” value was 7.61%.

With `O=C(CCCCC(=O)Nc1c(I)cc(I)c(C(=O)O)c1I)Nc1c(I)cc(I)c(C(=O)O)c1I`, the “activity change, negative = inhibition” value is 2.18% [at 25.6 µM].

`Clc1ccc2c(c1)N=C(N1CCNCC1)c1ccccc1N2`: the “activity change, negative = inhibition” value was -7.88%.

In the case of `C[C@@H](C1=C(CCN(C)C)Cc2ccccc21)c1ccccn1`, the “activity change, negative = inhibition” value was 16%.

For `CN(C(=O)C(Cl)Cl)c1ccc(OC(=O)c2ccco2)cc1`, the “activity change, negative = inhibition” value is 0.99% [at 25.6 µM].

With `COc1cc(C=O)ccc1O`, the “activity change, negative = inhibition” value is 4.88%.

In the case of `CCOC(=O)NNc1nncc2ccccc12`, the “activity change, negative = inhibition” value was 1.1% [at 25.6 µM].

Take `O=C(NO)c1ccccc1`: the “activity change, negative = inhibition” value is -2.19%.

As to `Brc1ccccc1-c1ccccc1`, the “activity change, negative = inhibition” value is -0.755%.

In the case of `CC(=O)OC/C=C(C)/C=C/C=C(C)/C=C/C1=C(C)CCCC1(C)C`, the “activity change, negative = inhibition” value was 19.2%.

As to `Nc1c[n+](N2CCOCC2)no1`, the “activity change, negative = inhibition” value is -18.9%.
